Results with a measured potency or affinity are listed apart. A number with no mark means an inactive call. How the calls were made is not given here.
Experiment: host cell cytotoxicity of antiviral hits, dose response, cytotoxicity control for West Nile virus antiviral project, secondary assay (AID 1650)
Settings: Mammalian host cell viability, cytotoxicity counter-screen; series mostly up to 10 µM; viability: at the top concentration

Point of comparison: `CCc1ccc(C(=O)Cn2ncc(Cl)c(Cl)c2=O)cc1`, “viability” value 81.2%. Against it:
- CC(=O)N[C@@H](C)C(=O)N1CCC(n2nccc2NC(=O)CCCc2ccccc2)CC1 — higher, 91.7%
- CC1CCCN(CCCNC(=O)c2ccc3c(c2)N(Cc2ccccc2F)C(=O)c2ccccc2S3(=O)=O)C1 (stereo not given) — higher, 85.2%
- COc1ccc(NC(=O)CSc2nc3c(sc4ccccc43)c(=O)n2CCCN2CCCC2)cc1 — lower, 75.6%
- CC1=CC(C)(C)N2C(=O)C3(NCCc4c3[nH]c3ccccc43)c3cc(C)cc1c32 (stereo not given) — higher, 92.3%
- COc1cc2c(OC(C)=O)c3c(c(-c4ccc5c(c4)OCO5)c2cc1OC)C(=O)OC3 — higher, 91%
- Cc1cc(C)c(-c2csc(NC(=O)/C=C/c3cccs3)n2)c(C)c1 — lower, 71.9%
- Cc1ccc(OCC(O)Cn2c(=N)n(CCN3CCCCC3)c3ccccc32)cc1 (stereo not given) — lower, 79.3%
- CC1CCN(c2nc3ccc(C(=O)NCCCN4CCCCC4C)cc3s2)CC1 (stereo not given) — lower, 78.7%
- Cc1ccc(C)c(N2CCN(CCCNC(=O)Cn3cccc3C(=O)c3ccccc3)CC2)c1 — lower, 78.4%
- CN1CCN(NC(=O)c2cc(-c3ccc(Br)s3)nc3ccccc23)CC1 — higher, 83.9%
- CCOc1ccc(NC(=O)c2c(NC(=O)CN3CCN(C)CC3)sc3c2CCC3)cc1 — lower, 77%
- Cc1ccc2nc(N(CCCN(C)C)C(=O)c3cc(-c4cccs4)nc4ccccc34)sc2c1 — higher, 81.7%
- CCOC(=O)C(=CNc1ccc2c(c1)nnn2-c1ccc(Cl)cc1)C(=O)OCC — lower, 70.6%
- Cc1cccn2c(=O)c3cc(C(=O)NCCN4CCOCC4)c(=N)n(Cc4ccc(F)cc4)c3nc12 — lower, 74.9%
- O=C(Nc1ccc(F)cc1F)c1cc2ccccc2oc1=O — higher, 93.6%
- CCOc1c2ccoc2nc2c(OC)c(OC)ccc12 — higher, 97.5%
- CN1C2CCC1/C(=C\c1ccccc1)C(=O)/C2=C\c1ccccc1 — lower, 71.7%
- O=C(NC1CCCCC1)C(c1ccc(Cl)cc1)N(C(=O)c1ccccn1)c1cccnc1 (stereo not given) — lower, 79.4%
- CCn1ncc(CN2CCC(C(=O)Nc3cccc(-c4cccc(F)c4)c3)CC2)c1C — higher, 82.2%
- CN1CCN(c2ccc(S(=O)(=O)N3CCCCC3)cc2NC(=O)c2ccc3ccccc3c2)CC1 — higher, 85.4%
- CCOC(=O)N1CCC2(CC1)C(C#N)=C(N)OC1=C2C(=O)CCC1 — higher, 95.4%
- CCCCc1nc2ccccc2c(N)c1CCC (tested in a mixture with another compound) — higher, 81.9%
- Cc1cccc2c1NC(=O)/C2=C\C(=O)c1cccs1 — higher, 82.2%
- COc1ccc(C2c3[nH]c4ccccc4c3CCN2C(=O)c2ccccc2C(C)=O)c(F)c1 (stereo not given) — higher, 92.8%

Point of comparison: `COCCn1c(SCC(=O)Nc2nnc(C)s2)nnc1-c1ccncc1`, “viability” value 94% [at 20 µM]. Against it:
- COc1ccc(Cl)cc1NC(=O)c1nnn(CC(=O)Nc2cc(C)cc(C)c2)c1N — lower, 79.6% [at 20 µM]
- O=C(Nc1ccc(F)c(Cl)c1)Nc1ccc(Cl)cn1 — lower, 83.2% [at 20 µM]
- COc1cc2nc(N3CCN(C(=O)C4COc5ccccc5O4)CC3)nc(N)c2cc1OC (stereo not given) — lower, 86.3% [at 20 µM]
- CCN(CC)S(=O)(=O)c1ccc(NC(=O)CSc2nnc(-c3cccc(OC)c3)n2C)cc1 — lower, 90% [at 20 µM]
- CCc1nn(CC(=O)NC2CCN(Cc3ccccc3)CC2)c(=O)c2cc3cc(F)ccc3n12 — lower, 81.2% [at 20 µM]
- Cc1cc(N2CCN(C)CC2)nc2ccc(NC(=S)NCc3cccs3)cc12 — lower, 72.5% [at 20 µM]
- Cc1nn(Cc2ccc(Cl)cc2)c(C)c1NC(=O)CSc1nc2c(c(C(F)(F)F)n1)CCc1ccccc1-2 — lower, 79.5% [at 20 µM]
- CCOC(=O)c1c(CN2CCN(C)CC2)n(C)c2cc(Br)c(OC)cc12 — lower, 75.1% [at 20 µM]
- CC(C)n1cc(/C=C2/SC(=O)N(CC(=O)Nc3ccc4c(c3)OCO4)C2=O)c2ccccc21 — lower, 83.5% [at 20 µM]
- Cc1cc(C)nc(S/C=C/C(=O)c2ccccc2F)n1 — lower, 77.7% [at 20 µM]
- CCCC12CN3CC(C)(CN(C1)C3c1ccc(OC(C)C)cc1)C2=O (stereo not given) — lower, 90.3% [at 20 µM]
- O=C(NCCOc1ccccc1Cl)c1ncn[nH]1 — higher, 96.6% [at 20 µM]
- O=C(/C=C/c1ccc2c(c1)OCO2)Nc1ccc(Cl)cn1 — higher, 95.4% [at 20 µM]
- CCN(CC)S(=O)(=O)c1ccc2c(c1)c(=O)c(C(=O)NCCc1ccc(OC)c(OC)c1)cn2C — lower, 92.3% [at 20 µM]
